# Assay results taken from PubChem BioAssay AID1851 (National Center for Advancing Translational Sciences (NCATS), 2009).
# About 5,700 (36%) of roughly 16,000 compounds were called active. Not shown: some 24% with an inconclusive outcome. The call rests on the fitted dose curve; in most records, active means well fitted curve in the direction sought with a large enough effect; inconclusive means small, poorly fitted or top-dose-only effect, or effect the other way; inactive means no such curve, though single readings can be large or run the other way. Some of the results follow.
# Target: Cytochrome P450 1A2 (Homo sapiens) (UniProt P05177)
# Test: Cytochrome panel assay with activity outcomes
# Details: recombinant CYP, pro-luciferin dealkylation, luminescence, p450-cyp1a2; series mostly up to 57.1 µM; activity, negative = inhibition: at the top concentration
# On the % scale 0 is the no-effect control and ±100 the full control effect.
# Chain of Cytochrome P450 1A2 (Homo sapiens) (P05177 whole entry, looked up): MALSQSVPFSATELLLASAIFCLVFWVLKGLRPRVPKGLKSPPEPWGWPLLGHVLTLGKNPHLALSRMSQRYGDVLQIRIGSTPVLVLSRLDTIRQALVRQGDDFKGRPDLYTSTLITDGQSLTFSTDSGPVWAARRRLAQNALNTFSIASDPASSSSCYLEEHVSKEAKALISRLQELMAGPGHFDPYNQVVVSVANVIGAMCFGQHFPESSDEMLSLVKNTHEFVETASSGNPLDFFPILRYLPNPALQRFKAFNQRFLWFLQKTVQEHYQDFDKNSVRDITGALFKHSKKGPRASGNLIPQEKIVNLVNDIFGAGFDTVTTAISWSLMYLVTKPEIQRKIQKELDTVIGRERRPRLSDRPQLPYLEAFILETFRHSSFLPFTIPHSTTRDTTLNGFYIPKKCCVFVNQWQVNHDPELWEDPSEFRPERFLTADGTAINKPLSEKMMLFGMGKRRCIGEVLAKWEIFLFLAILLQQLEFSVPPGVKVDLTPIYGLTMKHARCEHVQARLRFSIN
SMILES,"activity, negative = inhibition",AC50
O=C1OC(OC2CCCCC2)(c2ccccc2)c2ccccc21 (stereo not given),-10.7% (inactive),–
COc1ccccc1-c1cc(NCc2ccccc2)ncn1,–,2510 nM (active)
O=C(Nc1ccc2ccccc2c1)c1onc2c1CCCC2,–,4470 nM (active)
Clc1cccc(Cl)c1CSc1nnc(/C=C/c2ccccc2)o1,–,4470 nM (active)
COc1ccc(-c2cc(C(F)(F)F)nc(N3CCN(C)CC3)n2)cc1OC,–,2820 nM (active)
CC(C)=CC(=O)OCC(=O)Nc1ncc(Cl)c(C)c1Cl,–,25100 nM (active)
O=[N+]([O-])c1ccc(Cl)c(CNc2ncnc3c2ncn3[C@@H]2CCCCO2)c1,–,5010 nM (active)
Cc1nc(SC2CC(=O)N(c3ccc([N+](=O)[O-])cc3)C2=O)nc2c1CCCC2 (stereo not given),22.7% (inactive),–
CNc1nc(Cl)nc(NC(C)(C)C)n1,–,8910 nM (active)
CC(C)CCNC1=NCCCCC1,11.4% (inactive),–
Cn1c(=O)c(-c2ccc(Cl)cc2)nc2cnc(Oc3ccccc3)nc21,–,200 nM (active)
O=C1OCC(c2ccccc2)=C1c1ccc(S(=O)(=O)N2CCOCC2)s1,–,25100 nM (active)
CCCCn1nnnc1SCC(=O)N1CCCC1,-28.1% (inactive),–
COc1cc(OC)c(NC(=S)Nc2cccc(C(C)=O)c2)cc1Cl,–,6310 nM (active)
COC(=O)CSc1nnc(C)n1-c1cccc(OC)c1,-13.4% (inactive),–
Cc1nc2c3cnn(-c4ccc(C)c(C)c4)c3ncn2n1,–,8910 nM (active)
c1ccc(-c2nc(N3CCCCCC3)nc(-n3ccnc3)n2)cc1,–,1260 nM (active)
COC(=O)C/C=C\[C@@H](C)[C@@H](/C=N\OC[C@@H](O)COCc1ccco1)NS(=O)(=O)c1ccc(C)cc1,3.98% [at 11.4 µM] (inactive),–
CCOc1ccc(C2C(C(=O)O)c3ccccc3C(=O)N2CCN2CCOCC2)cc1 (stereo not given),-19.1% (inactive),–
CCOc1cc(/C=C2/NC(=O)N(CC(=O)Nc3cccc(C)c3)C2=O)ccc1OC,–,inactive

SMILES,"activity, negative = inhibition",AC50
COCCCNC(=O)C1CC(=O)N(CCc2ccc(OC)c(OC)c2)C1 (stereo not given),-18.6% (inactive),–
COc1cccc(-c2nc(NCCc3c[nH]c4ccc(OC)cc34)c3ccccc3n2)c1,–,1580 nM (active)
N#C/C(=C\c1cc(Cl)cc(Cl)c1O)C(=O)NC1CCCCC1,–,5010 nM (active)
CC[C@@H]1OC(=O)[C@H](C)[C@H](O[C@@H]2C[C@](C)(OC)[C@H](O)[C@H](C)O2)[C@H](C)[C@H](O[C@@H]2O[C@@H](C)C[C@@H](N(C)C)[C@@H]2O)[C@](C)(O)C[C@H](C)C(=NOCOCCOC)[C@H](C)[C@H](O)[C@]1(C)O,-3% [at 25.6 µM] (inactive),–
COc1ccc(NC(=O)N2CCC3(CC2)CCN(C(=O)c2cccn2C)CC3)cc1,-8.9% (inactive),–
C=CC[C@@H]1C=C[C@H](O/N=C(\C)CCN2CCCCc3nc(C)c(C)cc32)[C@H](CO)O1,-6.73% [at 11.4 µM] (inactive),–
C/C(=N\NC(=O)c1cccc(Cl)c1)c1cccc(NC(=O)C(C)C)c1,–,5010 nM (active)
O=C(c1cccc(C(F)(F)F)c1)N1CCC(O)(CS(=O)(=O)Cc2ccccc2)CC1,6.59% (inactive),–
Cc1ccc(C)c(N2CCN(C(=O)C3CCN(S(=O)(=O)c4cccc5nsnc45)CC3)CC2)c1,-21.2% (inactive),–
COCC(=O)N1CCC2(CC1)CN(C(=O)Nc1ccccc1)C2,–,12600 nM (active)
CC[C@@H](Nc1ncnc2nc[nH]c12)C(=O)O,-2.91% [at 11.4 µM] (inactive),–
Cc1nc(Oc2ccc(Cl)cc2)c2oc3ccccc3c2n1,–,141 nM (active)
O=C1CCCN1CC(O)CS(=O)(=O)c1ccccc1 (stereo not given),5.91% (inactive),–
C/C(CCC(=O)OC[C@@H]1O[C@H](C#Cc2ccccc2)C=C[C@@H]1Oc1ccc(C)cc1)=N/OC[C@@H](O)COCc1ccco1,-4.08% [at 11.4 µM] (inactive),–
COc1ccc2[nH]cc(CCNc3cc(-c4cccc(C#N)c4)ncn3)c2c1,–,794 nM (active)
Clc1cc2c(c(CSC3=NCN(CC4CC4)CN3)c1)OCOC2,–,3160 nM (active)
Cn1c(C(=O)Nc2ccccc2)cc2sccc21,–,8910 nM (active)
Cc1ccc(CNC(=O)CCc2c(C)nc3ncnn3c2C)cc1,-10.8% (inactive),–
CC(C)Oc1ccc2c(=O)c3cc(C(=O)O)ccc3oc2c1,-20.5% (inactive),–
CC(=O)NNC(=O)CCC(=O)Nc1ccccc1,-3.3% (inactive),–

SMILES,"activity, negative = inhibition",AC50
CC1Cc2ccccc2N1Cc1nc2cc(C(F)(F)F)ccc2c(=O)[nH]1 (stereo not given),–,3550 nM (active)
C#CCSc1nnc(-c2sc(-c3ccccc3)nc2C)n1C,–,4470 nM (active)
CCCC[C@@H]1C[C@H]1C(NC(=O)c1ccco1)c1ccc(-c2ccccc2)cc1 (stereo not given in full),–,5010 nM (active)
CCCCc1cc(=O)oc2cc(OCC(=O)N(CC)CC)ccc12,–,12600 nM (active)
CCc1nc(SCC(=O)NCCc2ccccc2)c2oc3ccccc3c2n1,–,1580 nM (active)
O=C(Nc1ccccc1)N1CCCC2(CCN(C(=O)c3cnccn3)CC2)C1,3.93% (inactive),–
Cc1cccc(Nc2ccccc2C(=O)O)c1C,–,5010 nM (active)
CN1CCN(NC(=O)c2ccccc2F)CC1,11.1% (inactive),–
O=C(/C=C/c1cccc([N+](=O)[O-])c1)NCCN1CCOCC1,5.84% (inactive),–
COc1cccc(-c2cc(C(F)(F)F)n3ncc(S(=O)(=O)c4ccccc4)c3n2)c1,-19.7% (inactive),–
CCOC(=O)C[n+]1c(C)sc2ccc(OC)cc21,–,14100 nM (active)
CSc1ccccc1N1CCN(C(=O)Nc2ccc3c(c2)NC(=O)CO3)CC1,-15.6% (inactive),–
COc1ccc(Cn2nnnc2C(c2ccccc2Cl)N2CCC(C(N)=O)CC2)cc1 (stereo not given),-13.2% (inactive),–
Cc1cccc(CNc2nc(-c3ccccc3CN(C)C)nc3ccccc23)c1,–,3160 nM (active)
CCN(CC)CCNc1ccc(CO)c2sc3ccccc3c(=O)c12,–,126 nM (active)
O=C(O)[C@H](Cc1cc(I)c(O)c(I)c1)C1CCCCC1,-8.77% [at 2.29 µM] (inactive),–
CCS(=O)(=O)N1CCC(C(=O)NCCCOC)CC1,2.72% (inactive),–
COc1ccc(-n2c(CNc3ccc(C)cc3)nnc2SCC(=O)Nc2nc(-c3ccccc3)cs2)cc1,-23.7% (inactive),–
CCOc1ccc(C(=O)CN2CCN(S(=O)(=O)c3ccc(F)cc3)CC2)cc1,–,20000 nM (active)
O=C1CCCCC(=O)c2ccccc2N1,-0.404% (inactive),–
